Test [1] in a line: reducers of endogenous Her2 protein level, primary screen, SKBR3 breast tumor cells, AlphaScreen, ATP viability (AID 461;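 active = Her2 level under about 52% in both replicate screens, with viability over 70% of control, limit read from the data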;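 as to Her2 level: lower value means less Her2 protein in the cells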;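 as to viability: percent of carrier control wells set as 100% viability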). The note with it: 18-24 h, measured here: SKBR3 viability, ATP luminescence, at 10 µM. For orientation: Bead proximity is the source of the signal in Alpha formats.
The target in test [2] is Receptor tyrosine-protein kinase erbB-2 (Homo sapiens) (UniProt P04626). Described as above. To be noted: 18-24 h, at 10 µM, stronger effect = lower value.
Sequence of Receptor tyrosine-protein kinase erbB-2 (Homo sapiens) (P04626 whole entry, looked up): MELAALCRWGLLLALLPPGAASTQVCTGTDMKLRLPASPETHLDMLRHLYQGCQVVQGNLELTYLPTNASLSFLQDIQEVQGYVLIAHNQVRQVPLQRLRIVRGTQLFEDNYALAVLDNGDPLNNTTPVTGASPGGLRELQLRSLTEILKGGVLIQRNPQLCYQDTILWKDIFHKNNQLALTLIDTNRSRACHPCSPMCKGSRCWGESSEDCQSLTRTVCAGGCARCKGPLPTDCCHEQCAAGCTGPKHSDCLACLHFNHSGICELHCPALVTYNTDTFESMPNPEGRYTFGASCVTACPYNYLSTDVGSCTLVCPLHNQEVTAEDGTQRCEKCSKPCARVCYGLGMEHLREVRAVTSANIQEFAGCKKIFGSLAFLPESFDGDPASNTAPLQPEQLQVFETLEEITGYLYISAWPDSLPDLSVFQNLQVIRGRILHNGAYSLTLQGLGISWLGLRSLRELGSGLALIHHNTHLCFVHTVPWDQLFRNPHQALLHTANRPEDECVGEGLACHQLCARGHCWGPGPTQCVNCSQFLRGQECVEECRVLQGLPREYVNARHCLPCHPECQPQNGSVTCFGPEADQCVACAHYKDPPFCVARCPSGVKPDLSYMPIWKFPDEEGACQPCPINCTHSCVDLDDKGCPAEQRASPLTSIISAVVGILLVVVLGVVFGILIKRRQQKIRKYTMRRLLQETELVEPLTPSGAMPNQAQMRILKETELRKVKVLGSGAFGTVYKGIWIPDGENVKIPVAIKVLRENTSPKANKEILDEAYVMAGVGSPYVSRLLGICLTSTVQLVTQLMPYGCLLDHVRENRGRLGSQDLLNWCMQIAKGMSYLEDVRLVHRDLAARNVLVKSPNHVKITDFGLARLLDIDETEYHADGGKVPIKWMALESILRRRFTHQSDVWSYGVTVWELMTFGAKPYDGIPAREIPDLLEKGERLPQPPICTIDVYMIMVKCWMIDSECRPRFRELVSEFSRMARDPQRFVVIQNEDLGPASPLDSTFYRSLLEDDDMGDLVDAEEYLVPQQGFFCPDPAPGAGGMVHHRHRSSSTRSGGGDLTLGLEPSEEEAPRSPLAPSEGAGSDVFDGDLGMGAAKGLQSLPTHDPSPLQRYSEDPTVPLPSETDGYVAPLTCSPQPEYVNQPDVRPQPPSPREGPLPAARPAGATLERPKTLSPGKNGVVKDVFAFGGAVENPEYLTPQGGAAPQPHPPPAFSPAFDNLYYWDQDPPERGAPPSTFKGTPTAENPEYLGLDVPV
Test [3] is described as follows: SK-BR-3 cell growth inhibitors, pilot screen, 24 h, human (AID 572;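 active = viability at or below 10% of carrier control in both of two separate runs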;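 also: compound exposure lasted between 18 and 24 h rather than exactly 24 h; 100% = carrier-treated control wells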). To be noted: SK-BR-3 viability, CellTiter-Glo luminescence, at 10 µM, stronger effect = lower value.
Test [4] can be described thus: HUVEC growth inhibition – cell-based, human, primary screen (AID 575).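 Also: 100% = median of untreated cell wells with 0.1% DMSO on each plate.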 The note with it: HUVEC proliferation, CellTiter-Glo luminescence, 72 h; at 10 µM; stronger effect = lower value. (In general: Cellular ATP, detected with luciferase, serves as a proxy for viable cell number.)
Test [5] in a line: growth inhibitors of H69AR lung tumor, primary screen, human, duplicate replicates (AID 580;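 active = viability at or under a set limit in both replicates, limit being median viability minus 3 SD, cut at about 48% in these data, passing the limit was not always enough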;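 also: 100% = mean luminescence of untreated wells and 0% = no signal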). To be noted: H69AR lung tumor cells viability, ATP luminescence, 72 h; at 10 µM; stronger effect = lower value.
Test [6] in a line: reversal of MRP1-mediated doxorubicin resistance, pilot screen, H69AR cells, doxorubicin co-treatment (AID 601;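 active = viability loss from added drug above about 55%, and viability with drug at most 40%, in both replicates, limit read from the data, passing the limit was not always enough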). To be noted: CellTiter-Glo, 72 h, at 10 µM; for differential viability (reversal): stronger effect = higher value.
A short description of test [7]: 384-well plate pilot, post-Golgi transport modulator project, inhibition of yeast transport mutant growth (AID 636; in the data active = inhibition above about 31%). The note with it: absorbance 615 nm, about 18 h, stronger effect = higher value.
Test [8] in a line: growth suppression of yeast trafficking mutant, preliminary HTS, modulators of trafficking downstream of Golgi apparatus project, 1536-format plate, OD 615 nm (AID 637; in the data active = inhibition above about 30%). The note with it: yeast transport mutant growth, absorbance 615 nm, 18 h; stronger effect = higher value.
Test [9] is described as follows: OD615 S. cerevisiae growth inhibition, permissive medium, pilot counter-assay, permissive growth control for S. cerevisiae lifespan shortening project (AID 705;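 active = growth inhibition above 25% in both replicates, a cutoff set 3 SD above the mean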). To be noted: OD615, 24 h, at 10 µM, stronger effect = higher value.
The nature of test [10]: Restrictive medium S. cerevisiae growth inhibition, OD615, pilot screen of yeast lifespan reduction project, restrictive growth control (AID 706;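 active = growth inhibition above a set limit, 3 SD over mean compound inhibition, in both replicates, cut at about 43% in these data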;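 also: modified DeaD lifespan yeast strain shifted to restrictive glucose medium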). To be noted: OD615, 48 h, at 10 µM, stronger effect = higher value.
Test [11] can be described thus: viability gain of MRP-1-high H69AR cells under doxorubicin, pilot screen, MRP-1 activator project, CellTiter-Glo, duplicate (AID 807;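 active = viability increase at or above a cutoff of the median across tested compounds plus 3 SD, cut at about 8.5% in these data, passing the limit was not always enough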;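 also: compound pretreatment 18-22 h then 72 h combined with doxorubicin; 0% = doxorubicin alone and 100% = vehicle without doxorubicin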). To be noted: H69AR viability with doxorubicin, CellTiter-Glo luminescence; at 10 µM; stronger effect = higher value.
The nature of test [12]: growth suppression of PTEN-deleted HCT116, pilot screen, cell-based, HCT116 clonal line, CellTiter-Glo (AID 824;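 active = viability at or below 27.92% in each of two runs, the all-compound median minus 4 SD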;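 also: 0% = 20 µM Hyamine control and 100% = vehicle cell control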). The note with it: 60 h, at 10 µM, stronger effect = lower value.
The nature of test [13]: inhibitors of the yeast RAM network, pilot screen, dse1pr::URA3 reporter, 5-FOA selection (AID 869;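 active = inhibition over a set limit, the all-compound mean plus 3 SD, in both replicate runs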;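 also: 0% = DMSO wells with no growth and 100% = 10 µM 1-NA-PP1 with full growth; RAM network block rescues cells from 5-FOA so hits raise OD615 growth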). The note with it: S. cerevisiae dse1pr::URA3 5-FOA growth, OD615, 2 d; at 10 µM; stronger effect = higher value; strain carries analog-sensitive mutant Cbk1 kinase.
A short description of test [14]: RAM signaling pathway blockade in yeast – S. cerevisiae, Pdr1DBD-CYC8 efflux-inhibited sensitized strain, primary screen (AID 1298;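 active = RAM network inhibition above 8.4% in each of two replicates, 3 SD over the compound average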;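 also: 0% = DMSO untreated cells without growth and 100% = 10 µM 1-NA-PP1 full growth; higher means more yeast growth rescued from 5-FOA killing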). To be noted: S. cerevisiae cbk1-as DSE1-URA3 strain, 5-FOA growth OD615, 2 d; at 50 µM; stronger effect = higher value.
Test [15] in a line: growth suppression of beta-catenin knockout HCT116, pilot screen, human colon tumor cells (AID 823;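 active = cell viability at or below a set limit in both duplicate runs, the limit being the all-compound median minus 4 SD, cut at about 23% in these data, passing the limit was not always enough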;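 also: 0% = wells killed by 20 µM Hyamine and 100% = untreated DMSO cell wells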). To be noted: CellTiter-Glo, 60 h, at 10 µM, stronger effect = lower value.
Setting [16] is: H69AR cells + 2 uM doxorubicin, measured here: viability with 2 uM doxorubicin, stronger effect = lower value.
[17] abbreviates: H69AR cells, compound alone cytotoxicity.

Results filed as inconclusive are left out. Active and inactive are the calls of the source.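 The calls were made as follows, unless noted: active = viability at or below 30% in both replicate assays; inconclusive = viability at or below 30% in just one of the two assays; inactive = the rest.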

As a reminder, the viability is a read-out of living cells in per cent, often relative to untreated cells. As usually defined, the inhibition is the drop in the measured response relative to a control, in per cent. Turning to `Cc1cccc(Cc2c(C)nc3nc(SCC(=O)NCc4ccco4)nn3c2C)c1`, the viability in [1] was 106%; in test [3], 106% (inactive); in [4] it was 61.8% (inactive); in test [5], 49.6% (active); in test [6] (setting [16]), 77.4%; in test [6] (setting [17]), 49.6%. Also, in [12], the viability was 81.9% (inactive). Further, the Her2 level in [2] was 85.5% (inactive). Besides, the differential viability (reversal) in [6] (H69AR cells + 2 uM doxorubicin) was -27.8% (inactive). Moreover, the inhibition in test [7] is -4.59% (inactive); in test [8] it was -0.33% (inactive); in test [13] it was 1.14% (inactive). For the same compound, the growth inhibition in test [9] was 2.65% (inactive); in test [10], 21.9% (inactive). In test [11], the viability increase is -3.35% (inactive). The RAM network inhibition in [14] is 4.46% (inactive).
As for `CCOC(=O)CCCOC(=O)c1ccc(S(=O)(=O)N(C)C)cc1`, the viability in test [1] is 95%; in test [3], 95% (inactive); in [4] it was 88.7% (inactive); in test [5], 100% (inactive); in [6] (setting [16]), 98.7%; in [6] (setting [17]) it was 100%. The viability in [12] was 89.6% (inactive). Moreover, the Her2 level in test [2] is 84.5% (inactive). In test [6] (H69AR cells + 2 uM doxorubicin), the differential viability (reversal) is 1.72% (inactive). In addition, the figures for the inhibition in test [7], in [8] and in test [13] were -6.49% (inactive), 2.79% (inactive) and 1.5% (inactive), respectively. For the same compound, the growth inhibition is -13.7% (inactive) in test [9] and -2.25% (inactive) in test [10]. Besides, the viability increase in test [11] is -2% (inactive). In test [14], the RAM network inhibition is 4.96% (inactive).
`Cn1ccnc1SCC(=O)Nc1ccc2ccccc2c1`: the viability in [1] was 96.5%; in test [3], 96.5% (inactive); in test [4], 91.5% (inactive); in test [5], 105% (inactive); in [6] (setting [16]), 86.9%; in test [6] (setting [17]), 105%. The viability in test [15] is 96.8% (inactive). Also, the Her2 level in test [2] is 85.5% (inactive). The differential viability (reversal) in [6] (H69AR cells + 2 uM doxorubicin) is 17.8% (inactive). The inhibition is -4.38% (inactive) in [7], -4.92% (inactive) in [8] and 1.69% (inactive) in test [13]. Besides, the growth inhibition is 2.36% (inactive) in test [9] and 3.36% (inactive) in test [10]. Further, the viability increase in [11] was -2.68% (inactive). In addition, the RAM network inhibition in test [14] was 3.49% (inactive).
For the compound `Fc1ccc(-c2ccc(-c3nn4c(-c5ccco5)nnc4s3)o2)cc1`, the viability was 76% in test [1]; 76% (inactive) in test [3]; 77.8% (inactive) in [4]; 79.7% (inactive) in [5]; 74.5% in [6] (setting [16]); 79.7% in test [6] (setting [17]). The viability in test [15] is 97.1% (inactive). Moreover, the Her2 level in test [2] was 63% (inactive). For the same compound, the differential viability (reversal) in test [6] (H69AR cells + 2 uM doxorubicin) was 5.16% (inactive). Besides, the inhibition in test [7] was -4.32% (inactive); in test [8], 4.92% (inactive); in [13] it was 1.25% (inactive). Also, the growth inhibition in test [9] was 2.35% (inactive); in test [10] it was 60.4% (active). In addition, the viability increase in [11] was -3.88% (inactive). Further, in [14], the RAM network inhibition was 2.34% (inactive).
Consider `O=C1NC(=O)C(CC(=O)N(Cc2ccco2)C2(C(=O)NC3CCCC3)CCCCC2)N1` (stereo not given), for which the viability in test [1] is 99.5%; in [3], 99.5% (inactive); in [4], 106% (inactive); in [5], 92.6% (inactive); in test [6] (setting [16]), 94.1%; in test [6] (setting [17]), 92.6%. For the same compound, the viability in test [12] is 89% (inactive). In test [2], the Her2 level is 116% (inactive). The differential viability (reversal) in test [6] (H69AR cells + 2 uM doxorubicin) is -1.5% (inactive). The values for the inhibition in [7], in test [8] and in [13] were -7.95% (inactive), -6.51% (inactive) and 0.975% (inactive), respectively. Further, the results for the growth inhibition in test [9] and in test [10] were -7.63% (inactive) and -4.51% (inactive), respectively. In addition, the viability increase in [11] was -3.06% (inactive). For the same compound, the RAM network inhibition in test [14] was -0.51% (inactive).
Regarding `CC1(C)CC(=O)CC(C2(O)C(=O)N(Cc3ccccc3)c3ccccc32)O1` (stereo not given), the viability is 99.5% in test [1]; 99.5% (inactive) in test [3]; 78.3% (inactive) in test [4]; 44% (active) in [5]; 56.7% in test [6] (setting [16]); 44% in test [6] (setting [17]). The viability in test [12] is 44.2% (inactive). In addition, the Her2 level in test [2] was 82.5% (inactive). Also, the differential viability (reversal) in test [6] (H69AR cells + 2 uM doxorubicin) was -12.7% (inactive). Also, the inhibition was 1.2% (inactive) in test [7], -4.75% (inactive) in test [8] and 1.98% (inactive) in [13]. Further, the growth inhibition is -7.38% (inactive) in [9] and 4.87% (inactive) in test [10]. For the same compound, the viability increase in test [11] was -5.63% (inactive). In addition, the RAM network inhibition in test [14] is 1.36% (inactive).
As for `COC(=O)C1(C(F)(F)F)N=C2Sc3ccccc3N2C(N2CCOCC2)=N1` (stereo not given), the viability in test [1] was 91%; in test [3], 91% (inactive); in test [4], 81.5% (inactive); in [5], 92.5% (inactive); in test [6] (setting [16]), 93.4%; in [6] (setting [17]), 92.5%. The viability in test [12] was 53.8% (inactive). In [2], the Her2 level was 89% (inactive). For the same compound, in [6] (H69AR cells + 2 uM doxorubicin), the differential viability (reversal) was -0.935% (inactive). In addition, the results for the inhibition in test [7], in [8] and in test [13] were -5.73% (inactive), 5.17% (inactive) and 1.03% (inactive), respectively. Also, the growth inhibition is -9.31% (inactive) in test [9] and -10% (inactive) in test [10]. Further, the viability increase in [11] was -1.24% (inactive). The RAM network inhibition in test [14] is 2.93% (inactive).
For `Cc1ccc(-n2c3c(cc(C(=O)O)c2=O)C(=O)CC(C)(C)C3)cc1`, the viability in [1] is 98%; in [3], 98% (inactive); in test [4] it was 111% (inactive); in [5] it was 87.8% (inactive); in test [6] (setting [16]), 90.9%; in [6] (setting [17]), 87.8%. The viability in [12] was 100% (inactive). Moreover, in test [2], the Her2 level was 82.5% (inactive). In test [6] (H69AR cells + 2 uM doxorubicin), the differential viability (reversal) is -3.07% (inactive). Besides, the values for the inhibition in [7], in test [8] and in test [13] were -1.84% (inactive), 0% (inactive) and 0.675% (inactive), respectively. The growth inhibition was -16.4% (inactive) in [9] and -5.83% (inactive) in test [10]. Also, the viability increase in test [11] is -3.48% (inactive). Further, in [14], the RAM network inhibition is 4.71% (inactive).
On to `O=C1CCCC2=C1C(c1cccs1)n1nc(SCc3ccccc3F)nc1N2` (stereo not given), for which the viability in test [1] was 85%; in test [3], 85% (inactive); in test [4], 65.5% (inactive); in test [5], 81.7% (inactive); in test [6] (setting [16]), 15.6%; in [6] (setting [17]) it was 81.7%. The viability in [12] is 68.4% (inactive). Besides, the Her2 level in test [2] is 99.5% (inactive). In addition, in test [6] (H69AR cells + 2 uM doxorubicin), the differential viability (reversal) was 66.1% (active). Besides, the inhibition in [7] is -0.27% (inactive); in test [8], 10.2% (inactive); in test [13], 1.23% (inactive). The growth inhibition in test [9] is -6.56% (inactive); in test [10], -6.42% (inactive). In addition, the viability increase in test [11] was -5.19% (inactive). In addition, the RAM network inhibition in test [14] was 3.02% (inactive).
Consider `O=C(CCS(=O)(=O)c1cccc2nsnc12)NCc1ccccc1`, for which the viability in test [1] is 93.5%; in test [3], 93.5% (inactive); in [4], 91.2% (inactive); in test [5], 106% (inactive); in test [6] (setting [16]), 88.9%; in test [6] (setting [17]), 106%. In addition, the viability in [12] is 105% (inactive). Further, in test [2], the Her2 level is 116% (inactive). Moreover, the differential viability (reversal) in [6] (H69AR cells + 2 uM doxorubicin) was 17.4% (inactive). Further, the inhibition in test [7] was -3.01% (inactive); in test [8] it was -4.6% (inactive); in [13], 1.31% (inactive). Also, the growth inhibition is -12.7% (inactive) in test [9] and -4.2% (inactive) in test [10]. For the same compound, in test [11], the viability increase was -2.9% (inactive). In addition, in test [14], the RAM network inhibition was 1.65% (inactive).

Source of the values: PubChem BioAssay.
